In the library only some 3% were active in any assay of this set; here they are far more common.
C8 TRAIL sens – caspase-8 TRAIL sensitization | NB7+C8 cells + TRAIL, ATPlite viability luminescence | inhibition (viability loss, TRAIL sensitization), % at 10 µM | 360,000 compounds, 1% hits;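 active = compounds causing at least 50% loss of cell viability in the single-dose screen, relative to plate controls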
SENP8 block-1 – blocks the human protease SENP8. AID 2540. 330,000 compounds, 1.2% hits. purified SENP8, Z-RLRGG-aminoluciferin cleavage, luminescence. Q96LD8. inhibition, % at 10 µM; in the data active = inhibition above about 50%
SENP6 inh – SENP6 protease inhibition | Q9GZR1 | Recombinant SENP6 catalytic domain, aminoluciferin luminescence | inhibition, % at 10 µM | 330,000 compounds, 1.8% hits;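 active = inhibition above about 50% at the single tested dose, limit read from the data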;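 note: plate controls were DMSO wells with enzyme for no effect and DMSO wells lacking enzyme for full effect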
SENP7 inh – inhibitors of human SENP7 protease. 330,000 compounds, 1.5% hits. inhibition, % at 5 µM. recombinant SENP7, Z-RLRGG-aminoluciferin luminescence, 40 min. Q9BQF6;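 active = inhibition above about 50% at the single test dose, limit read from the data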;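 note: plate controls were DMSO with enzyme for no effect and no enzyme buffer wells for full effect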
Target sequence (Q9BQF6 706-1050 limits assumed): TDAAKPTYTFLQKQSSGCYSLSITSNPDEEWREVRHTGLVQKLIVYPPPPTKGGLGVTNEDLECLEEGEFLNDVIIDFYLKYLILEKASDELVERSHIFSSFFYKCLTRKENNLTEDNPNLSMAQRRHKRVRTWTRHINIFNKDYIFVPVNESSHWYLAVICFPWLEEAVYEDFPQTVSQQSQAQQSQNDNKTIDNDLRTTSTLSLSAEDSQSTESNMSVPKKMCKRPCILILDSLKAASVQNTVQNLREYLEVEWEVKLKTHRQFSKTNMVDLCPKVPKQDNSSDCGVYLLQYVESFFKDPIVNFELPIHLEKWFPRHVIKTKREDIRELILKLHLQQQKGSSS
SENP8 block-2 – SENP8 (human) protease inhibition | Q96LD8 | recombinant SENP8, Nedd8 substrate fluorescence | inhibition, % at 20 µM | 360,000 compounds, 0.64% hits | AID 602440; in the data active = inhibition mostly above about 40%, no sharp cut-off; inactive = mostly below about 27%
PPC-1+TRAIL kill – kills PPC-1 cancer cells in the presence of TRAIL. PPC-1 cells + TRAIL, ATPLite viability luminescence. 220,000 compounds, 0.41% hits. cell killing (% activity), % at 4 µM or 5 µM;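 active = cell killing above 50% in the first pass at 4 µM, then a duplicate retest at 5 µM averaging 50% or more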;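 note: plate controls were cells with TRAIL plus DMSO for no effect and medium-only wells lacking cells for full effect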
Active calls of the source: *; i = inactive; / = no result shown.

SMILES | C8 TRAIL sens | SENP8 block-1 | SENP6 inh | SENP7 inh | SENP8 block-2 | PPC-1+TRAIL kill
Cc1cc(=O)oc2cc(NC(=O)CC3(CC(=O)O)CCCC3)ccc12 | -15.0 | -10.9 | -14.5 | -11.7 | -424.9 | 9.1
CCCc1cc2c(=O)c(-c3ccc4c(c3)OCCO4)coc2cc1OS(C)(=O)=O | 27.8 | -9.3 | 3.5 | -10.6 | 7.6 | -6.5
Cc1cc(C(=O)N/N=C/c2c(C)nn(-c3ccccc3)c2C)n[nH]1 | 11.6 | -3.1 | -3.9 | -6.8 | 8.4 | 13.7
COC(=O)c1cc(COc2ccc3oc(C)c(C(=O)OC)c3c2)c(C)o1 | -0.7 | -1.5 | -7.4 | -1.4 | 4.5 | 6.9
Cc1ccc(NC(=O)Cn2cccc2)c(Br)c1 | -10.8 | -1.1 | -13.6 | 9.8 | 12.6 | 11.0
Cc1cccc(N=Nc2c(C)[nH]n(C(N)=S)c2=O)c1C | / | 65.4* | 76.5* | 39.4 | / | -4.2
Cc1scc(C(=O)NNC(=S)NC(C)c2ccccc2)c1C (stereo not given) | -2.0 | -0.2 | 3.5 | 4.1 | 15.9 | 12.7
COc1ccc(-c2nn(-c3ccccc3)cc2/C=N/N=C(N)N)cc1OC | 24.8 | -13.5 | -21.5 | -2.9 | -412.4 | 55.1*
CN(C)Cc1cc(O)c(CN(C)C)cc1O | -16.7 | 7.5 | 31.9 | -1.6 | 55.1* | -9.0
Cc1ccc(NC(=S)N=Nc2c(O)n(C)c3ccc(S(=O)(=O)N4CCOCC4)cc23)cc1 | 26.1 | / | / | / | 29.8* | -2.4
C=CCN=c1scc(-c2ccco2)n1/N=C/c1ccc(O)c(O)c1O | 5.6 | -8.3 | -10.1 | -5.0 | 50.8* | 13.3
O=C1C=C(O)c2cccc(O)c2C1=O | -5.6 | 30.9 | 66.5* | 13.9 | 45.1* | 17.9
CCOC(=O)c1sc(NC(=O)c2cc(-c3ccccc3C)nc3ccccc23)c(C#N)c1C | 61.1* | 3.6 | -6.0 | 1.0 | 38.7 | 22.0
Nc1cccc2c(O)cc(S(=O)(=O)O)cc12 | -1.9 | / | / | / | i | /
O=C(/C=C/C=C/c1ccc2c(c1)OCO2)N1CCCCC1 | 19.4 | 30.9 | 42.2 | 22.7 | -72.8 | /
NC(=O)C1CCCN1Cc1ccc2c(c1)OCO2 (stereo not given) | 7.9 | / | / | / | 9.4 | /
COc1ccc(C)c2sc(N(CCCN(C)C)C(=O)c3ccc(S(=O)(=O)N4CCc5ccccc5C4)cc3)nc12 | 93.2* | / | / | / | 14.1 | /
Cc1ccc(-n2ncc(C(=O)NCC3CCN(C4CCCC4)C3)c2C2CCN(C(=O)OC(C)(C)C)CC2)cc1 (stereo not given) | 6.8 | -7.3 | -15.0 | -12.4 | 27.5 | /
CCOc1ccc(C(=O)Nc2nnc(SCC(=O)NCC3CCCO3)s2)cc1 (stereo not given) | 92.0* | 18.2 | 9.6 | 47.2 | -29.9 | /
COc1ccc(CCNC(=O)c2c(C)nc3ccccn23)cc1 | 13.1 | 4.4 | -23.6 | -2.3 | 5.1 | 5.0
CCN1C(=O)/C(=C\N2CCCCCC2)SC1=S | 14.8 | -6.5 | 7.2 | 2.6 | 46.3* | -14.8
CC(C)CCNC(=O)c1cn(CC(C)C)c(=O)c2c1c1ccccc1n2C | -24.4 | -8.5 | -16.0 | -9.6 | -300.8 | /
Cc1cc(C(=O)COC(=O)c2ccc[nH]c2=O)c(C)n1-c1ccc(F)cc1 | 52.1* | -5.5 | -7.4 | -7.3 | 8.2 | 45.0
O=C(CCl)Nc1ccc(-c2ccccc2)cc1 | 57.1* | -4.8 | -20.7 | -5.3 | -3.0 | 25.6
NC1=NC(=O)/C(=C\c2cccs2)S1 | 0.6 | -16.1 | -25.9 | -10.5 | 0.0 | 10.7
SMILES | C8 TRAIL sens | SENP8 block-1 | SENP6 inh | SENP7 inh | SENP8 block-2 | PPC-1+TRAIL kill
CCn1c(C)nc2cc(C(=O)N/N=C/c3ccccc3)ccc21 | 5.6 | 7.5 | 19.8 | -2.3 | 2.4 | 11.3
O=S1(=O)CC(N2CC=CC2)CN1Cc1ccccc1 (stereo not given) | 23.4 | / | / | / | 28.8 | /
CC(C)(C)c1ccc(C(=O)Nc2nnc(SCC(=O)NCC3CCCO3)s2)cc1 (stereo not given) | 93.7* | -2.2 | 14.7 | -4.0 | -52.4 | /
CCOC(=O)c1c(C)oc2c1C(=O)c1ccccc1C2=O | 45.0 | 16.7 | 48.9 | 10.2 | 38.9 | 10.4
Cc1[nH]ccc2cc3nc4ccccc4c3cc12 | 33.5 | / | / | / | -468.6 | /
COC(=O)CSc1nnc(NC(=O)c2ccc3c(c2)OCO3)s1 | 77.1* | -22.0 | 0.7 | 13.8 | -37.6 | /
CCCCCCc1cc2cc(C(=O)Nc3ccc(OC)cc3)c(=O)oc2cc1O | 50.8* | -5.0 | -7.4 | -2.1 | -106.1 | 21.7
